Assay outcomes as filed in PubChem BioAssay.
C diff growth – blocks growth of Clostridium difficile; Clostridium difficile clinical isolate growth, OD600, 24 h; active compounds read low; growth activity, negative = inhibition, % at 16 µg/mL (by protocol); 86,000 compounds, 0.25% hits;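 active = mean growth activity at or below -80% and every replicate also at or below -80%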;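 note: 0% = DMSO wells and -100% = levofloxacin 16 µg/mL wells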
* marks the source's active call; other numbers are inactive results; ! = not active in a repeat. The entries come from a sample that favours hits as a whole.

SMILES	C diff growth
Cc1ccccc1-c1ccc(C2[C@@H]3CN(C(=O)Nc4cccc(F)c4)C[C@H]2N3)cc1 (some centres not stated)	70
COc1ccc(CN(C)C[C@H]2OCCCC[C@H](C)Oc3ccc(NC(=O)Nc4cccc5ccccc45)cc3C(=O)N([C@@H](C)CO)C[C@H]2C)cc1	0
COc1ccccc1S(=O)(=O)N1C[C@@H]2N[C@H](C1)C2c1ccc(-c2ccccc2C)cc1 (some centres not stated)	49
COc1ccc(C#Cc2ccc([C@H]3[C@@H](CO)N4CCCCN(C(=O)Nc5cccc(F)c5)C[C@@H]34)cc2)cc1	-19
O=C(NCC[C@@H]1CC[C@H](NC(=O)c2cnccn2)[C@H](CO)O1)Nc1ccc(Cl)cc1	1
C[C@@H]1CN([C@H](C)CO)C(=O)c2cc(NC(=O)CCN3CCOCC3)ccc2O[C@H]1CN(C)C(=O)Nc1ccc(F)cc1	3
O=C(C[C@@H]1CC[C@H]2[C@@H](COC[C@@H](O)CN2C(=O)c2ccncc2)O1)NC1CCC1	7
C/C=C/c1ccc(C2[C@@H]3CN(S(=O)(=O)c4ccccc4)C[C@H]2N3)cc1 (some centres not stated)	1
CNC(=O)C[C@H]1CC[C@H]2[C@@H](COC[C@H](O)CN2C(=O)Nc2ccc(Cl)c(Cl)c2)O1	-28
C[C@@H]1CN([C@@H](C)CO)C(=O)c2cccc(NC(=O)Nc3ccc(F)cc3)c2O[C@@H]1CN(C)Cc1ccc(C(F)(F)F)cc1	-92*
C[C@@H]1CN([C@@H](C)CO)C(=O)c2cccc(NC(=O)Nc3ccc(C(F)(F)F)cc3)c2O[C@H]1CN(C)Cc1ccc(C(F)(F)F)cc1	18
COc1cc(CN2C[C@@H]3N[C@H](C2)C3c2ccc(/C=C/c3ccccc3)cc2)cc(OC)c1 (some centres not stated)	11
C[C@H]1CN([C@@H](C)CO)S(=O)(=O)c2ccc(/C=C/c3ccccc3)cc2O[C@@H]1CN(C)Cc1ccc(C(=O)O)cc1	17
O=C(Nc1ccc(C(F)(F)F)cc1)N1C[C@@H]2N[C@H](C1)C2c1ccc(-c2cccc(F)c2)cc1 (some centres not stated)	-99*
CC(C)NC(=O)N(C)C[C@@H]1Oc2cc(C3=CCCC3)ccc2S(=O)(=O)N([C@H](C)CO)C[C@H]1C	-5
O=C(NCC[C@H]1CC[C@@H](NC(=O)C2CC2)[C@H](CO)O1)Nc1ccc(C(F)(F)F)cc1	20
C[C@H](CO)N1C[C@H](C)[C@H](CN(C)CC2CCCCC2)OCCCC[C@H](C)Oc2ccc(NC(=O)Nc3ccc(C(F)(F)F)cc3)cc2C1=O	-82*
COCC#Cc1ccc([C@@H]2[C@@H](CO)N3CCCCN(Cc4ccccc4F)C[C@H]23)cc1	0
C[C@H](CO)N1C[C@H](C)[C@@H](CN(C)Cc2ccc(C(F)(F)F)cc2)Oc2c(NC(=O)Nc3ccc(F)cc3)cccc2C1=O	3
CC(C)(O)C#Cc1ccc([C@H]2[C@@H](CO)N3CCCCN(Cc4ccccc4F)C[C@@H]23)cc1	6
Cc1ccccc1-c1ccc([C@@H]2[C@@H](CO)N3CCCCN(C(=O)Nc4ccc(F)cc4)C[C@@H]23)cc1	54
O=C(NC1CCCCC1)N1CC2(C1)[C@H](c1ccccc1)[C@H](CO)N2CC1CC1	-3
CCC(=O)Nc1ccc2c(c1)OC[C@H](C)N(C(=O)c1cnccn1)C[C@H](C)[C@H](OC)CN(C)C2=O	2
Fc1cccc(-c2ccc(C3[C@@H]4CN(Cc5cccnc5)C[C@H]3N4)cc2)c1 (some centres not stated)	-6
CC(C)(O)C#Cc1ccc([C@@H]2[C@@H](CO)N3CCCCN(Cc4ccccc4F)C[C@@H]23)cc1	6
SMILES	C diff growth
CC(=O)N(C)C[C@@H]1Oc2ncc(-c3cccc(C#N)c3)cc2C(=O)N([C@@H](C)CO)C[C@@H]1C	-3
O=C(C[C@@H]1CC[C@@H]2[C@H](COC[C@H](O)CN2C(=O)Nc2ccc(Cl)c(Cl)c2)O1)NCc1ccc(Cl)cc1	-61
COCC(=O)N1CC2(C1)CN(C(=O)Cc1ccccc1)[C@H](CO)c1c2c2ccc(OC)cc2n1C	1
O=C(Nc1cccc(F)c1)N1CCCCN2[C@H](CO)[C@H](c3ccc(-c4ccncc4)cc3)[C@H]2C1	-3
[N-]=[N+]=NCCCNC(=O)Nc1ccccc1	-11
COc1ccc2c3c([nH]c2c1)[C@H](CO)N(Cc1ccncc1)CC31CN(CC2CCOCC2)C1	-3
COc1ccc(NC(=O)N(C)C[C@H]2OCCCC[C@H](C)Oc3ccc(NS(=O)(=O)c4cn(C)cn4)cc3C(=O)N([C@@H](C)CO)C[C@@H]2C)cc1	0
CCNC(=O)C[C@H]1CC[C@@H]2[C@H](COC[C@@H](O)CN2C(=O)Nc2ccc(C(F)(F)F)cc2)O1	62
O=C(NCC[C@H]1CC[C@@H](NC(=O)C2CC2)[C@@H](CO)O1)Nc1ccc(C(F)(F)F)cc1	-100*
O=C(NCC[C@@H]1CC[C@H](NC(=O)C2CC2)[C@@H](CO)O1)Nc1ccc(C(F)(F)F)cc1	-94*
O=C(Nc1cccc(F)c1)N1CCCCN2[C@H](C1)[C@@H](c1ccc(-c3ccncc3)cc1)[C@@H]2CO	-7
COCc1cn([C@H]2C[C@@H]3O[C@@H](CO)CC[C@@H]3O[C@@H]2CCc2ccc(-c3ccc(OC)cc3)cc2)nn1	-5
COC(=O)C[C@H]1CC[C@H]2[C@@H](COc3ccc(NC(=O)NCc4ccccc4)cc3C(=O)N2C)O1	3
COc1ccc(-c2ccc3n(c2=O)C[C@@H]2N[C@H]3[C@H](C(=O)N3CCCCC3)[C@H]2CO)cc1	-3
CC(=O)N[C@H]1CC[C@H](CCNC(=O)Nc2ccc(C(F)(F)F)cc2)O[C@H]1CO	-95*
O=C(Nc1ccc(C(F)(F)F)cc1)N[C@H]1CC[C@H](CCNC(=O)c2ccccc2F)O[C@@H]1CO	7
C[C@H]1CN([C@@H](C)CO)C(=O)c2cccc(NC(=O)Nc3ccc(C(F)(F)F)cc3)c2O[C@H]1CN(C)Cc1ccc(Oc2ccccc2)cc1	81
COc1cccc(-c2ccc3c(c2)[C@H]2[C@H](CCN2C(=O)Nc2ccccc2OC)[C@H](CO)N3C)c1	14
CO[C@H]1CN(C)C(=O)c2ccc(NC(=O)Nc3ccc(Cl)c(Cl)c3)cc2OC[C@H](C)NC[C@@H]1C	-99*
C[C@@H]1CN([C@@H](C)CO)C(=O)c2cccc(NC(=O)Nc3ccc(C(F)(F)F)cc3)c2O[C@@H]1CN(C)Cc1ccccc1	-98*
COc1ccc2c3c(n(C)c2c1)[C@H](CO)N(CC1CC1)CC31CCN(C(=O)c2ccc(F)cc2)CC1	4
C[C@@H]1CCCCO[C@H](CN(C)Cc2ccccc2)[C@@H](C)CN([C@@H](C)CO)C(=O)c2cc(NS(C)(=O)=O)ccc2O1	3
CCCC#Cc1ccc2c(c1)O[C@@H](CN(C)CC1CCCC1)[C@H](C)CN([C@H](C)CO)S2(=O)=O	20
O=C(C[C@@H]1CC[C@H]2[C@@H](COC[C@H](O)CN2CC2CCCC2)O1)NCC1CC1	0
C[C@H](CO)N1C[C@H](C)[C@@H](CN(C)CC2CCCCC2)OCCCC[C@H](C)Oc2ccc(NC(=O)Nc3ccc(C(F)(F)F)cc3)cc2C1=O	-74
N#Cc1cccc(-c2ccc3c(c2)[C@@H]2[C@@H](CCN2Cc2ccc4c(c2)OCO4)[C@@H](CO)N3)c1	-98*
O=C(Nc1ccccc1F)N1C[C@@H]2N[C@H](C1)C2c1ccc(-c2cccc(F)c2)cc1 (some centres not stated)	79
